Compounds without any hit were thinned out: in the full panel of roughly 83,000, 20% have a hit.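 Compound tested at a single concentration for 48 hours in 96-well plates; a percent growth value below 10 was scored as active.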 A number with no mark means an inactive call. The source made the active and inactive calls.
Tests used:
Assay in all cases: NCI-60 one-dose screen, 48 h (100 = growth as untreated, 0 = no growth, -100 = all killed)
Settings in all cases: 10 µM unless noted
NCI-H23 lung = tested on: NCI-H23 lung
NCI-H226 lung = tested on: NCI-H226 lung
NCI-H322M lung = tested on: NCI-H322M lung
HOP-62 NSCLC = tested on: HOP-62 NSCLC
NCI-H522 lung = tested on: NCI-H522 lung
A549/ATCC NSCLC = tested on: A549/ATCC NSCLC
786-0 renal = tested on: 786-0 renal
COLO 205 colon = tested on: COLO 205 colon
DU-145 prostate = tested on: DU-145 prostate
K-562 leukemia = tested on: K-562 leukemia
MALME-3M melanoma = tested on: MALME-3M melanoma
RXF 393 renal = tested on: RXF 393 renal
SF-268 CNS = tested on: SF-268 CNS
SF-295 CNS = tested on: SF-295 CNS
SF-539 CNS = tested on: SF-539 CNS
UACC-257 melanoma = tested on: UACC-257 melanoma
M14 melanoma = tested on: M14 melanoma
NCI-H460 lung = tested on: NCI-H460 lung
HOP-92 NSCLC = tested on: HOP-92 NSCLC
MDA-MB-231 breast = tested on: MDA-MB-231 breast

Structure (SMILES) | growth (NCI-H23 lung) | growth (NCI-H226 lung) | growth (NCI-H322M lung) [%] | growth (HOP-62 NSCLC) | growth (NCI-H522 lung) | growth (A549/ATCC NSCLC) | growth (786-0 renal) | growth (COLO 205 colon) | growth (DU-145 prostate) | growth (K-562 leukemia) | growth (MALME-3M melanoma) | growth (RXF 393 renal) | growth (SF-268 CNS) | growth (SF-295 CNS) | growth (SF-539 CNS) | growth (UACC-257 melanoma) | growth (M14 melanoma) | growth (NCI-H460 lung) | growth (HOP-92 NSCLC) | growth (MDA-MB-231 breast)
CCCCOc1ccc(NC(=O)c2sc3nc(C)ccc3c2N)cc1 | -69.5% (active) | 10.2% | 40.3 | 21.9% | 17.3% | 0.0895% (active) | -78.5% (active) | 80.4% | 46.4% | 9.87% (active) | 23.3% | -20.7% (active) | 29.8% | -54% (active) | -99.7% (active) | 54.1% | 59.9% | – | – | –
COc1ccccc1/C=C/C(=O)c1ccc(OC)c(S(N)(=O)=O)c1 | 23.2% | 39.8% | 30.5 | – | -9.78% (active) | 5.93% (active) | 24% | 1.12% (active) | 26.4% | – | 50% | -0.859% (active) | 21% | 21.8% | -4.72% (active) | 59.6% | 8.83% (active) | 5.83% (active) | 48.6% | 7.39% (active)
C[C@H]1CN(C(=O)c2ccc3c(NNC(=O)c4ccncn4)nc4cc(F)c(F)cc4n23)CCN1 | 37.5% | 6.31% (active) | 32.2 | 18.7% | 67.9% | 19.4% | -14.4% (active) | 9.98% (active) | 41.3% | – | 33.6% | 52.9% | 27.4% | 12.4% | 8.55% (active) | 22.3% | -24.8% (active) | – | 65.4% | 45.7%
Cc1ccc(C2=NN(c3nc(-c4cc5ccccc5oc4=O)cs3)C(c3ccc(C)cc3)C2)cc1 (centres undefined) | 95.6% | 88.8% | 102 | – | 100% | 109% | 110% | 111% | 113% | 101% | 91.6% | 103% | 120% | 99.6% | 93.9% | 112% | 106% | – | – | 84.4%
CC12CC[C@@H]3[C@]4(C)COC(c5cn[nH]c5-c5cccc(Br)c5)O[C@@H]4CC[C@@]3(C)[C@@H]1CC(C1=CCOC1=O)O2 (some centres undefined) | 38% | 37.8% | – | 70.3% | 24.9% | 25% | 53.1% | 10.5% | 53.5% | 15% | 37.7% | 6.19% (active) | 47% | 34.9% | 54.8% | 41.8% | 22.3% | 23.7% | – | 35.1%
COc1ccc2nc(Nc3cccc(NC(=O)c4ccc(CN5CCCN(C)CC5)c(C(F)(F)F)c4)c3)ccc2c1 | -71.9% (active) | -39.8% (active) | – | -47.3% (active) | -50.7% (active) | -24.8% (active) | -73.4% (active) | -31.7% (active) | -54.2% (active) | -18.6% (active) | -58.3% (active) | -82.9% (active) | -9.02% (active) | -53.9% (active) | -56.2% (active) | -34% (active) | -49.4% (active) | 8.75% (active) | -53.1% (active) | –
CC(C)Sc1nc(NCCc2c[nH]c3ccccc23)c(C#N)c(-c2ccc(F)cc2)n1 | 46.2% | 54.5% | – | 51.9% | 39.8% | 51.4% | 14.4% | 28.9% | 40.6% | 9.31% (active) | 80.6% | -3.65% (active) | 45.1% | 49.4% | 40.1% | 90.2% | 46.8% | 5.26% (active) | 20.1% | 11.2%
CCCCc1c(Nn2cnnn2)no[n+]1[O-] | 56.2% | 82% | – | 81.6% | -21.9% (active) | 66.4% | 56.2% | 60.8% | 56.2% | 28.2% | 68.7% | 39.5% | 82.2% | 56.9% | 57% | 68.5% | 68.1% | 36.5% | 46.4% | 49.3%
CN(C)CCCNC(=O)c1cc(NC(=O)c2cc(NC(=O)c3ccc(/C=C/c4ccccc4)cc3)cn2C)cn1C | 43.9% | 50.3% | 73.4 | – | -16.4% (active) | 35.7% | 42.3% | 32% | 57.1% | -41% (active) | 35% | 25% | 48.9% | 35.2% | 32.7% | 54.2% | 48.1% | 19.5% | – | 65.6%
Cc1cc(N=C2NC(=O)CS2)n[nH]1 | 110% | 132% | – | 116% | 103% | 109% | 103% | 108% | 119% | – | 94.8% | 128% | 95.8% | 101% | 97.6% | 118% | 96.5% | 113% | 115% | 104%
COc1ccc(-c2c(Nn3cnnn3)no[n+]2[O-])cc1 | 58.9% | 83.2% | – | 75.2% | -14.3% (active) | 67.1% | 53.6% | 55.1% | 63.1% | 30.2% | 62.2% | 42.5% | 66.3% | 51.6% | 56.3% | 71.8% | 59.9% | 39.5% | 26% | 38.8%
COc1cc2c(c(OC)c1OC)C(=O)CC(c1cccc(NC(=O)c3cc(NC(=O)[C@H](CO)NC(=O)OC(C)(C)C)ccc3Cl)c1)O2 (some centres undefined) | 37.3% | 33% | – | 50.3% | 27.6% | 58.2% | 42.8% | 43% | 27.5% | 12.7% | 43.2% | 46.8% | 45.4% | 37% | 37% | 26.9% | 22.5% | 34.3% | 39.7% | 6.43% (active)
CN(C)c1nc(NCCNS(=O)(=O)c2ccc(C3=Nc4c(N)nc(N)nc4NC(c4ccc(Cl)cc4)C3)cc2)nc(Nc2ccc(F)cc2)n1 (centres undefined) | 50.8% | 54.7% | – | 80.3% | 40.1% | 62.7% | 24.3% | 3.23% (active) | 64% | 11.8% | 14.6% | 20.1% | 43.7% | 48.5% | -51.1% (active) | 42.6% | 11.6% | 19.4% | – | 11.2%
COc1ccc(C(=O)/C=C/c2ccc3ccccc3c2)cc1S(N)(=O)=O | -23.7% (active) | 20.1% | – | -30.1% (active) | -62.9% (active) | -78.4% (active) | -89.2% (active) | -76.3% (active) | -9.03% (active) | – | 18.1% | -60.2% (active) | 12.8% | -80.5% (active) | -87.9% (active) | -48.4% (active) | -78.5% (active) | 2.36% (active) | 24.9% | 6.01% (active)
C(=C\c1cc(/C=C/c2ccccc2)c2ccccc2n1)/c1ccccc1 | 82.2% | 106% | – | 109% | 93.4% | 101% | 80.7% | 118% | 101% | 43.2% | 90.5% | 111% | 102% | 109% | 74.3% | 98.5% | 51.4% | 102% | 84% | –
CCCSc1nc(Nc2ccc(S(N)(=O)=O)cc2)c(C#N)c(-c2ccc(Cl)cc2)n1 | 31.4% | -2.08% (active) | 21.9 | – | 16.6% | 16.3% | -69.7% (active) | 46.8% | 58.7% | 7.3% (active) | -4.55% (active) | -43.4% (active) | 66% | 1.43% (active) | -4.39% (active) | 54.8% | 18.8% | 28.6% | – | -55.6% (active)
COc1ccc(-c2nc(SC(C)C)nc(NCCc3c[nH]c4ccccc34)c2C#N)cc1 | 45.6% | 40.8% | – | 51.5% | 35.8% | 47.1% | 30.3% | 45.7% | 54% | 14.5% | 78.8% | -20.3% (active) | 49.8% | 33.6% | 42.7% | 82.5% | 55.7% | 24.1% | 39% | 26.6%

— PubChem BioAssay (NCI)
